Results: PubChem BioAssay AID504652 (National Center for Advancing Translational Sciences (NCATS), 2011)
Hit rate of the full screen: of about 360,000 compounds, about 11,000 (3.1%) were called active. The sample as a whole holds a higher share of actives than the screen did. A number with no mark means an inactive call. No stated cut-off is given here; in the data, active means activity change below about -30%; inactive means the rest.

Each molecule was assayed against D(1A) dopamine receptor (Homo sapiens) (UniProt P21728) (assay: Antagonist of Human D 1 Dopamine Receptor: qHTS). Conditions: HEK293 TREx D1 cells, calcium flux, dopamine EC80; at 10 µM; stronger effect = lower value.
Procedure, shortened: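 Calcium flux readout: force-coupled, inducible Hek293 Trex D1 line, cells induced overnight at 30 C with tetracycline, dye-loaded 30–90 min at RT. Antagonism scored against EC80 dopamine challenge given 180 s after compound.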
On the % scale 0 is the no-effect control and ±100 the full control effect.

Chain of D(1A) dopamine receptor (Homo sapiens) (P21728 whole entry, looked up): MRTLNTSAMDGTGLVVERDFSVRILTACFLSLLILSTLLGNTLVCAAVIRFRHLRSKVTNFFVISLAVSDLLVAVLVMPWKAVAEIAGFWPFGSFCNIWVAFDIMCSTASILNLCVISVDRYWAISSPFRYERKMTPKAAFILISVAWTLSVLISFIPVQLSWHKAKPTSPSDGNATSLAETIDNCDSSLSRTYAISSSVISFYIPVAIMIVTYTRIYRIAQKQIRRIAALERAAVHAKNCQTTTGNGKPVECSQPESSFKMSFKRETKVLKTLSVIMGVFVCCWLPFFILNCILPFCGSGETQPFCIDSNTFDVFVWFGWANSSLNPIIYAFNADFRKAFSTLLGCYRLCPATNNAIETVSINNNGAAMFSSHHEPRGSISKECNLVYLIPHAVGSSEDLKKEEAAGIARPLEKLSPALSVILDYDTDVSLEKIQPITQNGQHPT

Structure (SMILES) | activity change, negative = inhibition
CCCN1C(=O)C(O)(CC(=O)c2ccc(CC)cc2)c2cc(Br)ccc21 (configuration not stated) | -2.04%
Cc1cc(C)cc(OCC(=O)Nc2ccc(S(=O)(=O)Nc3ccccn3)cc2)c1 | -0.845%
Cc1ccc(Nc2nc3ccccc3nc2-n2nc(C)cc2C)c(Cl)c1 | 6.62%
COc1ccc(C2=NC(c3ccncc3)=Nc3ccc(Br)cc3N2)cc1 | -11.7%
C#CCOCCOCCOCCNc1nc(N2CCN(C(=O)[C@H](CCCCN)n3cc([C@@H](N)C(C)CC)nn3)CC2)nc(N2CCN(C(=O)[C@H](Cc3ccc(O)cc3)n3cc([C@@H](N)C(C)CC)nn3)CC2)n1 (some centres not stated) | -11.3%
CC1CCN(c2nc3ccc(C(=O)N4CCN(c5ccccc5)CC4)cc3s2)CC1 | 4.36%
O=C(CC1NCCNC1=O)Nc1ccc(Oc2ccccc2)cc1 (configuration not stated) | 1.7%
CCc1nc2cccnc2n1-c1ccc(CC(=O)Nc2c(C)cccc2C)cc1 | 0.844%
O=C(NCCNc1ccc([N+](=O)[O-])cc1)c1cccc2c(Br)cccc12 | -63.4% (active)
CCOC(=O)c1c(NC(=O)/C=C/c2ccc(OC)cc2)sc2c1CCC(C)C2 (configuration not stated) | -4.93%
CN(C)c1ccc(-n2cccc2/C=N/n2cnnc2)cc1 | 10%
COc1ccc(C(CCN(Cc2ccc(OC)c(OC)c2)C(=O)CCl)c2ccccc2)cc1 (configuration not stated) | 0.248%
O=C(Nc1ccccc1Br)c1cc(CN2CCCC2)on1 | -3.7%
CCOC(=O)c1ccc2c(c1)N(Cc1cccc(OC)c1)C(=O)c1ccccc1S2(=O)=O | 4.54%
CC(=O)Nc1cccc(NC(=O)CSc2cn(CC(=O)N3CCCC3)c3ccccc23)c1 | 12.2%
CCOc1cc(NC(=O)Nc2ccccc2)c(OCC)cc1NC(=O)CC | 0.545%
COc1ccc(S(=O)(=O)NCC(c2ccc(N(C)C)cc2)N2CCCC2)cc1 (configuration not stated) | -3.85%
CCc1nnc2c3ccccc3nc(N3CCN(c4ccc(C)cc4C)CC3)n12 | -4.28%
COc1cccc(-c2ccc(SCC(=O)N3CCN(c4ccccc4)CC3)nn2)c1 | 3.13%

Structure (SMILES) | activity change, negative = inhibition
CCN(CC)S(=O)(=O)c1cc(C(=O)Nc2ccccn2)ccc1C | 5.43%
O=C(COC(=O)c1ccco1)NCc1ccc(Cl)cc1 | -43.8% (active)
CCOC(=O)C1CCCN(C(=O)c2ccc3c(c2)sc2nc(-c4ccc(CC)cc4)cn23)C1 (configuration not stated) | -33% (active)
Cc1ccc(NC(=O)CCNS(=O)(=O)c2ccc3c(c2)oc(=O)n3C)cc1C | -0.228%
CCN(c1ncnc2c1cnn2-c1ccc(C)cc1)C1CCCCC1 | 13.5%
CCN1CCN(c2ncnc3c2cnn3-c2ccc(C)c(C)c2)CC1 | 0.119%
O=C(Nc1ccc2nc(SCC(=O)N3CCCc4ccccc43)sc2c1)c1ccc(Cl)cc1 | -13.6%
Cc1noc2ncnc(NCc3ccccc3Cl)c12 | -4.33%
COC(=O)c1cnc(N2CCN(c3ccccc3OC)CC2)c2ccccc12 | -2.99%
C[C@H](NC(=O)c1nc[nH]c1C(=O)N[C@@H](C)C(=O)OC(C)(C)C)C(=O)OC(C)(C)C | -89.3% (active)
CCOc1ccc(N(CC(=O)NCCc2ccc(F)cc2)S(=O)(=O)c2ccccc2)cc1 | -32.1% (active)
c1cnn(-c2cc(N3CCOCC3)ncn2)c1 | 3.42%
COc1ccc(C(=O)COC(=O)c2ccc([N+](=O)[O-])s2)cc1OC | 3.97%
c1ccc(-n2ncc3c2ncn2c(C4CCCCC4)nnc32)cc1 | -30.2% (active)
CCc1ccc(NC(=O)c2nn(-c3ccc(C)cc3)c(=O)n(C)c2=O)cc1 | -19.1%
CCOc1ccc(N(CC)S(=O)(=O)N2CCCC(C(=O)Nc3ccc(C(C)=O)cc3)C2)cc1 (configuration not stated) | -25.1%
Cc1ccc(Cl)cc1N(C)C(=O)Cn1nc(Cc2cccnc2)c2ccccc2c1=O | 10.4%
CNc1ccc(-c2nc(-c3ccccc3C)no2)cc1[N+](=O)[O-] | -6.85%
Cc1ccc2c(c1)-c1c(cnn1CC(=O)Nc1ccccc1C#N)CO2 | 23.7%

Structure (SMILES) | activity change, negative = inhibition
Cc1ccc(C)c(N2CCN(S(=O)(=O)c3ccc4c(c3)C(C(C)C)C(=O)N4)CC2)c1 (configuration not stated) | -23.5%
CCOC(=O)c1c(NC(=O)c2cc(CC)on2)sc(C(C)=O)c1C | -23.3%
Cc1ccc2onc(CC(=O)N3CCN(c4ccc(Cl)cc4)CC3)c2c1 | -0.0287%
Cn1cc(C(=O)c2ccc(Cl)cc2Cl)cc1C(=O)NN | -37.3% (active)
COc1cccc(NC(=O)CN(C)C(=O)/C=C/c2cc(OC)ccc2OC)c1 | 24.2%
O=C(NC1CCCCC1)c1ccc(CNc2c(N3CCOCC3)c(=O)c2=O)cc1 | 11.4%
CCc1ccccc1NC(=O)c1ccc(F)c(S(=O)(=O)NC2CCCCCC2)c1 | -16.4%
CNc1nnc(-c2ccco2)s1 | -6.48%
COc1cccc(N=C2SC(C(=O)Nc3cccc(Cl)c3)CC(=O)N2C)c1 (configuration not stated) | -65.2% (active)
O=C(Cc1ccc(Cl)cc1)NCC(c1cccs1)S(=O)(=O)c1ccc(Cl)cc1 (configuration not stated) | 4.53%
S=C(NCc1ccco1)NCc1ccccc1Cl | -32.9% (active)
CC(C)CCNC(=O)CCNS(=O)(=O)c1ccc(Cl)cc1 | -17.7%
O=C(c1ccco1)n1nc(-c2ccc(Cl)cc2)nc1NCc1ccccc1 | -12.9%
CCOC(=O)c1nnn2c3ccccc3c(=O)n(C)c12 | -10.2%
Cc1ccc(CCn2c3c(c4ccccc42)CN(C)CC3)cn1 | -37.8% (active)
COc1ccc(C(=O)OCC(=O)c2ccc(Cl)s2)c(OC)c1OC | -34.5% (active)
Cc1c(CNC2CCCCC2)c(C(=O)O)c(C)n1Cc1cccc(Cl)c1 | -7.13%
O=C(Nc1ccc(Oc2ccccc2)cc1)C1CCN(S(=O)(=O)c2ccc(Cl)cc2)CC1 | -14.4%
CC(C)Cc1nnc(NC(=O)CCc2ccccc2)s1 | 3.92%
